Compound activity: PubChem BioAssay, Broad Institute
MLL AF4-AF9 inh – inhibitors of AF4 peptide binding to AF9, primary screen, biochemical, AlphaScreen, biotin-AF4 peptide, FLAG-AF9, single point; Protein AF-9 (Homo sapiens), P42568; inhibition, % at 10 µM; hit rate 0.47% among 350,000;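 active = every replicate reaching a set inhibition limit, whatever the replicate mean, cut at about 25% in these data; inconclusive = mean inhibition reaches that limit but some replicates miss it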
INS-1E GSIS act – GLuc luminescence reporter in INS-1E cells, primary screen for activators of glucose-dependent secretion of insulin. INS-1E GLuc reporter insulin secretion, 2-3 h. activation, % at 16.6 µM. hit rate 0.61% among 370,000. AID 743287, 2014;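 active = lowest replicate activation of at least 40%, so every replicate reaches that level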
Env fusion inh – inhibitors of HIV-1 Env-driven cell-cell fusion, primary screen, HeLa-JRFL effector, CEM21 target cells, luciferase | inhibition, % at 12.3 µM | hit rate 1.1% among 360,000;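 active = mean replicate inhibition score of at least 50 and every replicate individually at or above 50; inconclusive = only one of the two criteria met; inactive = mean below 50 and not all replicates reaching 50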
PGC1a acetyl inh – inhibitors of PGC1a acetylation signal, primary screen, cell-based, U2OS, AlphaScreen, inhibitor mode; AlphaScreen anti-acetyl-lysine; with virally co-expressed GCN5 acetyltransferase; hit rate 0.17% among 350,000; AID 651687, 2012; inhibition, % at 15.6 µM;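 active = every replicate shows inhibition of at least 40%; inconclusive = mean inhibition at least 40% but some replicate below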
NSD2 inh – NSD2 histone methyltransferase inhibitors, primary screen, biochemical, AlphaScreen, single concentration, set 2; inhibition, % at 12.5 µM; hit rate 0.54% among 310,000; NSD2 peptide methylation, 120 min; in the data active = inhibition above about 50%
Target sequence (O96028 whole entry, looked up): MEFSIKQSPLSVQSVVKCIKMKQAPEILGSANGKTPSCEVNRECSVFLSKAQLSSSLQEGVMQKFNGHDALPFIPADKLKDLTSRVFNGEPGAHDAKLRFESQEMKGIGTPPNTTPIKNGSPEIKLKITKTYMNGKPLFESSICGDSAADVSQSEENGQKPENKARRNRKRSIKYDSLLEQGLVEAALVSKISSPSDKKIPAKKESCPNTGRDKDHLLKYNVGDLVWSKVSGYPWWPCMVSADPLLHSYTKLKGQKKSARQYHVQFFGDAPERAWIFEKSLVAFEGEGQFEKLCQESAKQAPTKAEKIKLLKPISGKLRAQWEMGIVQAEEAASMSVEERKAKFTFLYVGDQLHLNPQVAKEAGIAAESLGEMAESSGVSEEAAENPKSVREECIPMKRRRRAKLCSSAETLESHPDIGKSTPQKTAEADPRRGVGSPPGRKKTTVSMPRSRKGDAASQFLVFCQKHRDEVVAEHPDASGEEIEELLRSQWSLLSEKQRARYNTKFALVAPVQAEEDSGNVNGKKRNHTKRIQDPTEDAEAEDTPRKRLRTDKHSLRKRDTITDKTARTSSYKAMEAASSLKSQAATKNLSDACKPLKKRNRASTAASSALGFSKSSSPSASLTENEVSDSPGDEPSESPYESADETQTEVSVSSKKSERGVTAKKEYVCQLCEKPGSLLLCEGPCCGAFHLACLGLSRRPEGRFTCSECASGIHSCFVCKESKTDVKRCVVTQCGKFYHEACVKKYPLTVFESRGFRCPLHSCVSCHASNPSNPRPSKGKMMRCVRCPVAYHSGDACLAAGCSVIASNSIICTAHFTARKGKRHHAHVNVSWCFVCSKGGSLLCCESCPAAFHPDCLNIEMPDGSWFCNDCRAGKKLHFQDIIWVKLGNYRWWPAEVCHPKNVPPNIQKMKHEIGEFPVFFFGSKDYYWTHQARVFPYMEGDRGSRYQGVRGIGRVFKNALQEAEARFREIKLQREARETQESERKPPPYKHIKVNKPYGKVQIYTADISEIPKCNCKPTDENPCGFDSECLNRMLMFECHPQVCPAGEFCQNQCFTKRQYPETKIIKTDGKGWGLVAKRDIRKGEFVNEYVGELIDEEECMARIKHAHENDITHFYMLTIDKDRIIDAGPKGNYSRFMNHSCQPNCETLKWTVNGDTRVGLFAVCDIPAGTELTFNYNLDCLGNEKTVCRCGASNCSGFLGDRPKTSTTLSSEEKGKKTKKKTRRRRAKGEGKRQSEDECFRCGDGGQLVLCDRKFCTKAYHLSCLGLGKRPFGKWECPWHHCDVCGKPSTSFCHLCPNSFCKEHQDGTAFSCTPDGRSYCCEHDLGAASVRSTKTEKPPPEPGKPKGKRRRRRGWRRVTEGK
Each line names hits and unclear results; the compound was inactive in the other large screens; [ ] = another dose, or the depositor's remark. The list is not random: actives were taken first. Their share in the collection is about 2.1%.

Cn1c(=O)c2c(ncn2Cc2cccc(Cl)c2)n(C)c1=O	none (no result: MLL AF4-AF9 inh)
Clc1ccc(OCCN2CCN(c3ncnc4sccc34)CC2)cc1	Env fusion inh 99 (no result: MLL AF4-AF9 inh, INS-1E GSIS act)
NC(=S)n1[nH]c(-c2ccc([N+](=O)[O-])cc2)c(N=Nc2ccccc2[N+](=O)[O-])c1=O	none (no result: PGC1a acetyl inh)
Cc1noc(C)c1S(=O)(=O)N(C)C[C@@H]1Oc2ccc(NC(=O)Cc3ccccc3)cc2CC(=O)N([C@H](C)CO)C[C@@H]1C	Env fusion inh 65[16.7 µM] (no result: MLL AF4-AF9 inh, NSD2 inh)
CCCCCCCCCC[n+]1cccc2c3ccccc3ccc21	INS-1E GSIS act 97, Env fusion inh 59
C[C@@H]1CN([C@@H](C)CO)C(=O)Cc2cc(NS(=O)(=O)c3ccc(F)cc3)ccc2O[C@H]1CN(C)Cc1ccc(C(F)(F)F)cc1	Env fusion inh 56[16.7 µM] (no result: NSD2 inh)
Cc1cccc(NCc2ccccc2)c1	INS-1E GSIS act 95
Cc1ccc(OCCN2CCN(c3ncnc4sc(C)c(C)c34)CC2)cc1	Env fusion inh 85 (no result: MLL AF4-AF9 inh, INS-1E GSIS act, NSD2 inh)
Cc1c(CCC(=O)O)c(=O)oc2cc(OCc3ccccc3F)ccc12	none
COC(=O)c1ccccc1NC1c2ccccc2C(=O)N1c1cccnc1 (stereo not given)	MLL AF4-AF9 inh 55 (no result: NSD2 inh)
O=C(Cn1c(=O)n(Cc2ccco2)c(=O)c2ccccc21)Nc1cccc(Cl)c1	Env fusion inh 95 (no result: NSD2 inh)
O=C(NC1=C(Nc2ccc(Cl)cc2)C(=O)c2ccccc2C1=O)c1ccccc1	none (no result: INS-1E GSIS act, PGC1a acetyl inh)
COc1ccc(-c2c(-c3cc(OC)cc(OC)c3)n(C)c3ccc(-c4ccc5c(c4)OCCO5)cc23)cc1	Env fusion inh 56 (no result: PGC1a acetyl inh, NSD2 inh)
COc1cc(-c2noc(C)c2/C=C/c2ccc(C(=O)O)cc2)cc(OC)c1OC	none (no result: INS-1E GSIS act, Env fusion inh, NSD2 inh)
CCCc1cc(=O)n2[nH]c(-c3ccco3)nc2n1	none (no result: Env fusion inh)
CCOc1ccc(CCNC(=O)COC(=O)COc2ccc(C#N)cc2)cc1OCC	none (no result: Env fusion inh)
O=C(NCCc1nnc2ccc(N3CCCCCC3)nn12)c1ccccc1F	none
C[C@H](CO)N1C[C@H](C)[C@@H](CN(C)C(=O)c2ccccc2)Oc2ncc(C#C[C@@H](C)O)cc2C1=O	none (no result: NSD2 inh)
Cc1ccc(CNC(=O)c2ccc(N3CCCC3=O)cc2)cc1	none (no result: MLL AF4-AF9 inh)
Cc1noc(C)c1NC(=O)NCC[C@H]1CC[C@H](NC(=O)c2ccncc2)[C@H](CO)O1	none (no result: NSD2 inh)
O=C1CCC(C(=O)N2CCc3c(Cl)cccc3C2)CN1CCCN1CCOCC1 (stereo not given)	none (no result: PGC1a acetyl inh)
O=C(Nc1cccc(S(=O)(=O)N2CCOCC2)c1)[C@@H]1CCCN1S(=O)(=O)c1ccc(Cl)cc1	Env fusion inh 62 (no result: MLL AF4-AF9 inh, PGC1a acetyl inh)
CN1/C(=C\C(=O)COC(=O)c2nccnc2N)C(C)(C)c2ccccc21	Env fusion inh 58 (no result: PGC1a acetyl inh)
Cc1cccc(COC[C@H](Cc2ccccc2)N2CCN(C(=O)c3cc(Cl)cc(Cl)c3)CCC2=O)c1	Env fusion inh 92 (no result: PGC1a acetyl inh, NSD2 inh)
CCCNC(=O)C[C@H]1C[C@H]2c3cc(NC(=O)c4cccnc4)ccc3O[C@H]2[C@@H](CO)O1	none (no result: MLL AF4-AF9 inh, NSD2 inh)
CC1=Nc2ccccc2N=C(NC(=O)CN2CCN(c3ccccc3)CC2)C1c1ccccc1 (stereo not given)	PGC1a acetyl inh 86.1
CCOc1ccc(C(=O)N/N=C(\c2ccccc2)c2ccccn2)cc1	PGC1a acetyl inh 80 (no result: MLL AF4-AF9 inh, INS-1E GSIS act, Env fusion inh)
O=C([C@@H]1[C@@H](CO)[C@@H]2Cn3c(ccc(-c4ccc(F)cc4)c3=O)[C@@H]2N1Cc1cocn1)N1CCOCC1	none (no result: Env fusion inh, NSD2 inh)
COC(=O)c1c(NC(=O)COc2ccc(Cl)cc2)sc2c1CC(C)(C)NC2(C)C	Env fusion inh 57.3 (no result: PGC1a acetyl inh)
Nc1cc(-c2ccccc2)nn1S(=O)(=O)c1ccc(F)cc1	Env fusion inh 79 (no result: NSD2 inh)
COc1ccc(-n2c(Cc3cccn3C)nnc2SCC(=O)Nc2ccc(F)cc2)cc1	none (no result: NSD2 inh)
c1ccc(Oc2ccc(-c3cc(NCCc4cccnc4)n4nccc4n3)cc2)cc1	none (no result: PGC1a acetyl inh)
CCN(C[C@H]1N[C@@](C)(C(=O)OC)[C@H]2C(=O)N(Cc3ccccc3)C(=O)[C@@H]12)S(=O)(=O)c1ccc(C)cc1	Env fusion inh 69.2 (no result: PGC1a acetyl inh, NSD2 inh)
